Values joined by “and” are separate entries in the source; they are usually repeats but may differ in a detail not shown here. Equal values may be shown once. Hit rate of the full screen: of about 5,500 compounds, about 2,000 (36%) were called active. Inconclusive results (about 18%) are left out. No stated cut-off is given here; in the data, active means normalized growth mostly below about 0.91 (no sharp cut-off); inconclusive means no clear call, values can overlap the other calls; inactive means mostly above about 0.92. This is one part of the list.
Test: chemical genetic growth profiling, strain panel (AID 1159580);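 further: tested at 20 µM; growth read once vehicle control cultures reached saturation at 30 °C; 1 = growth at the plate median or of vehicle wells; lower values mean less growth of the strain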
Settings: S. cerevisiae deletion strains, growth OD

Measured: normalized growth

CC(=O)O[C@H]1C[C@@H](O)C(C)(C)C2C[C@@H](OC(C)=O)[C@]3(C)C(CC[C@@]4(C)[C@H](c5ccoc5)OC(=O)C5OC543)[C@]21C (stereo partly specified)
inactive: locus YAL013W, strain DEP1, hits give low values 0.994 | locus YAL021C, strain ccr4, hits give low values 1.02 | locus YAL026C, strain drs2, hits give low values 1.01 | locus YAL030W, strain snc1, hits give low values 1 | locus YBL061C, strain skt5, hits give low values 1 | locus YBR009C, strain hhf1, hits give low values 0.997 | locus YBR021W, strain FUR4, hits give low values 1.03 | locus YBR023C, strain chs3, hits give low values 1.01 | locus YBR171W, strain sec66, hits give low values 1.01 | locus YBR229C, strain ROT2, hits give low values 0.948 | locus YBR231C, strain swc5, hits give low values 0.998 | locus YBR279W, strain paf1, hits give low values 0.999 | locus YCL011C, strain gbp2, hits give low values 0.999 | locus YCL016C, strain dcc1, hits give low values 0.997 | locus YCL029C, strain bik1, hits give low values 0.984 | locus YCL061C, strain MRC1, hits give low values 1.01 | locus YCL069W, strain vba3, hits give low values 1 | locus YCR088W, strain abp1, hits give low values 1.01 | locus YDL005C, strain med2, hits give low values 1 | locus YDL035C, strain GPR1, hits give low values 0.984 | locus YDL040C, strain nat1, hits give low values 1 | locus YDL074C, strain BRE1, hits give low values 0.952 | locus YDL101C, strain DUN1, hits give low values 0.986 | locus YDL185W, strain tfp1, hits give low values 0.97 | locus YDL192W, strain arf1, hits give low values 0.97 | locus YDR001C, strain nth1, hits give low values 1.01 | locus YDR069C, strain doa4, hits give low values 1.01 | locus YDR101C, strain arx1, hits give low values 0.973 | locus YDR137W, strain rgp1, hits give low values 1 | locus YDR159W, strain sac3, hits give low values 1.01 | locus YDR162C, strain NBP2, hits give low values 0.977 | locus YDR195W, strain ref2 0.985 | locus YDR297W, strain sur2, hits give low values 1.01 | locus YDR318W, strain mcm21, hits give low values 0.984 | locus YDR334W, strain swr1, hits give low values 1.01 | locus YDR335W, strain msn5, hits give low values 0.996 | locus YDR388W, hits give low values 1 | locus YDR392W, strain spt3, hits give low values 1.02 | locus YDR502C, strain sam2, hits give low values 1.01 | locus YEL003W, strain gim4, hits give low values 1 | locus YEL037C, strain rad23, hits give low values 0.997 | locus YEL061C, strain CIN8 (second series), hits give low values 1.01 | locus YER015W, strain faa2, hits give low values 1.01 | locus YER016W, strain bim1, hits give low values 1 | locus YER110C, hits give low values 0.97 | locus YER111C, strain swi4, hits give low values 1.02 | locus YER155C, strain BEM2 (second series), hits give low values 1.02 | locus YER155C, strain BEM2, hits give low values 1.02 | locus YER167W, strain BCK2, hits give low values 0.988 | locus YFR010W, strain ubp6, hits give low values 1.01 | locus YGL078C, strain dbp3, hits give low values 0.983 | locus YGL086W, strain mad1, hits give low values 0.997 | locus YGL167C, strain pmr1, hits give low values 0.999 | locus YGL173C, strain kem1, hits give low values 1.01 | locus YGL227W, strain vid30, hits give low values 1 | locus YGL240W, strain doc1, hits give low values 1 | locus YGL248W, strain PDE1, hits give low values 0.975 | locus YGL253W, strain hxk2, hits give low values 1.02 | locus YGR078C, strain PAC10, hits give low values 1 | locus YGR135W, strain pre9, hits give low values 1.03 | locus YGR229C, strain SMI1, hits give low values 0.976 | locus YGR252W, strain gcn5, hits give low values 0.966 | locus YHR013C, strain ard1, hits give low values 1.01 | locus YHR027C, strain rpn1, hits give low values 1.01 | locus YHR030C, strain SLT2, hits give low values 0.987 and 0.952 | locus YHR079C, strain IRE1 (second series), hits give low values 0.99 | locus YHR079C, strain IRE1, hits give low values 0.974 | locus YHR094C, strain hxt1, hits give low values 0.979 | locus YHR129C, strain ARP1, hits give low values 0.993 | locus YHR142W, strain chs7, hits give low values 0.999 | locus YHR200W, strain rpn10, hits give low values 0.99 | locus YIL066C, strain RNR3, hits give low values 0.957 | locus YIL073C, strain SPO22, hits give low values 1.04 | locus YIL125W, strain kgd1, hits give low values 0.983 | locus YIR030C, strain dcg1, hits give low values 0.992 | locus YJL092W, strain hpr5, hits give low values 1.01 | locus YJL095W, strain BCK1 (second series), hits give low values 1.01 | locus YJL095W, strain BCK1, hits give low values 1.03 and 1 | locus YJL115W, strain asf1, hits give low values 1 | locus YJL129C, strain trk1, hits give low values 1.01 | locus YJL134W, strain LCB3, hits give low values 0.978 | locus YJL154C, strain vps35, hits give low values 1 | locus YJL164C, strain tpk1, hits give low values 1.01 | locus YJL166W, strain qcr8, hits give low values 0.999 | locus YJL168C, strain set2, hits give low values 0.997 | locus YJL187C, strain SWE1 (second series), hits give low values 0.999
